Most compounds without a hit are left out; they make up all but 5.2% or so of the library.
NadD inh – inhibitors of S. aureus NadD, primary screen, biochemical, colorimetric, uHTS | inhibition, % at 20 µM | Nicotinate-nucleotide adenylyltransferase NadD (Staphylococcus aureus N315) | 360,000 compounds, 0.78% hits | AID 602399, 2012 | purified NadD enzyme, colorimetric absorbance read-out; in the data active = inhibition above about 26%
Vif inh – HIV Vif self-association inhibitors, primary screen, imaging, HEK293T, single point; inhibition, % at 7.49 µM; HEK293T cells, Vif self-association by quenched fluorescence, 24 h; 340,000 compounds, 0.35% hits; AID 602346, 2012; in the data active = inhibition above about 50%, passing the limit was not always enough; inconclusive = no clear call, values can overlap the other calls; inactive = below about 31%
SMARCA2 act – SMARCA2 (BRM) function activators, primary screen, cell-based, luminescence, high throughput; MG213 cells, MMTV-luciferase reporter, dexamethasone, overnight; activation, % at 9.1 µM; 370,000 compounds, 1% hits; AID 652017, 2013; in the data active = activation above about 7.8%
esBAF inh – Bmi1 luciferase reporter increase in mESCs, primary screen, esBAF inhibitor project, mouse ES cells, Bmi1 luciferase knock-in, single point; AID 602393, 2012; 350,000 compounds, 2% hits; 24 h; 100% = twice the neutral-well signal; reporter increase, % at 12.5 µM; in the data active = activation above about 40%; inconclusive = no clear call, values can overlap the other calls;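 note: a rise in the Bmi1 reporter signal indicates esBAF inhibition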
SKN-1 block – suppressors of acrylamide-induced Pgst-4::GFP reporter in worms, primary screen, SKN-1 inhibitor project, whole organism, uHTS, GFP/RFP fluorescence ratio, strain VP596; C. elegans VP596 Pgst-4::GFP/RFP ratio, 24 h; inhibition, % at 21.8 µM; 360,000 compounds, 0.49% hits; AID 624304, 2012;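 active = interference check ratio from 0.5 to 1.5 plus GFP to RFP signal ratio inhibition reaching or exceeding a fixed threshold, cut at about 30% in these data, passing the limit was not always enough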
GRIN3A LBD mod – binders of NR3A ligand-binding domain, primary screen, biophysical, differential scanning fluorimetry, uHTS | Glutamate receptor ionotropic, NMDA 3A (GRIN3A) ligand-binding domain | AID 1259313, 2017 | 340,000 compounds, 2.5% hits | Tm shift relative to glycine control, % at 25 µM | NR3A LBD differential scanning fluorimetry, Tm shift; 0% = protein alone, 100% = glycine-bound protein;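 active = melting temperature shift of at least 10% of the positive control shift, at one fixed dose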
Each line names hits and unclear results; the compound was inactive in the other large screens.

C[C@H](CO)N1C[C@H](C)[C@H](CN(C)C(=O)Nc2ccc(F)cc2)Oc2ccc(NC(=O)C3CCCCC3)cc2CC1=O	none (no result: NadD inh, Vif inh, SMARCA2 act, SKN-1 block, GRIN3A LBD mod)
CCc1ccc(C(C(=O)NCc2ccc(OC)cc2)N(CCOC)C(=O)Cc2cccs2)cc1 (centres undefined)	none
Cc1ccccc1S(=O)(=O)/N=C(/Nc1nc2ccccc2s1)c1ccccc1	esBAF inh 62
O=C(Nc1ccc(Cl)cc1)Nc1ccccc1Sc1ncc([N+](=O)[O-])s1	GRIN3A LBD mod 13
O=C(CN1C(=O)/C(=C/c2cccc(Br)c2)SC1=S)NC1=NCCS1	NadD inh 34 (no result: esBAF inh)
Brc1ccc(Nc2ncnc3[nH]ncc23)cc1	GRIN3A LBD mod 26 (no result: esBAF inh)
C[C@@H]1CN([C@@H](C)CO)C(=O)Cc2cc(NC(=O)C3CC3)ccc2O[C@H]1CN(C)CC1CCCCC1	none (no result: NadD inh, Vif inh, SMARCA2 act, SKN-1 block, GRIN3A LBD mod)
COc1ccc(Cl)cc1C(=O)Nc1ccc(NC(C)=O)cc1	none (no result: esBAF inh)
Cc1cc(C)n(-c2nc(-c3ccc(Cl)cc3)cs2)n1	esBAF inh 51
COC(=O)c1ccc2c(c1)C(=O)/C(=C/c1ccc(C)cc1)O2	esBAF inh 66.7
COc1ccc(Cc2nc(-c3ccc(Br)o3)no2)cc1OC	esBAF inh 49
CCCn1c(=O)[nH]c(=O)c2c1nc(-c1cc([N+](=O)[O-])ccc1Cl)n2CCOC	Vif inh 65.5
CCOCCn1c(COc2ccccc2)nc2ccccc21	SKN-1 block 40
C[C@H](NC(=O)C[C@@H]1CC[C@@H]2[C@H](COC[C@@H](O)CN2Cc2ccc(C(F)(F)F)cc2)O1)c1ccccc1	none (no result: NadD inh, Vif inh, SMARCA2 act, SKN-1 block, GRIN3A LBD mod)
COc1ccc(CN(C)C[C@H]2OCCCC[C@H](C)Oc3ccc(NS(=O)(=O)c4ccc(C)cc4)cc3C(=O)N([C@H](C)CO)C[C@@H]2C)cc1	none (no result: NadD inh, Vif inh, SMARCA2 act, SKN-1 block, GRIN3A LBD mod)
CC1(c2ccc(NC(=O)c3ccccc3F)cc2)CC1(Cl)Cl (centres undefined)	esBAF inh 62.9
N#C[C@H]1[C@@H](c2ccc(/C=C/c3ccccc3)cc2)[C@@H](CO)N1C(=O)Cc1ccccn1	none (no result: NadD inh, Vif inh, SMARCA2 act, SKN-1 block, GRIN3A LBD mod)
C/C(=N\NC(=O)c1ccc(Cl)c(Cl)c1)c1ccc(Br)s1	none (no result: esBAF inh)
O=C(Nc1ccc(-c2cn3ccsc3n2)cc1)c1ccc(F)c(S(=O)(=O)N2CCOCC2)c1	GRIN3A LBD mod 25
C[C@@H]1CN([C@H](C)CO)C(=O)c2cc(N(C)C)ccc2O[C@H]1CN(C)S(=O)(=O)c1ccccc1	none (no result: NadD inh, Vif inh, SMARCA2 act, SKN-1 block, GRIN3A LBD mod)
CO[C@@H]1CN(C)C(=O)c2ccc(NC(=O)Nc3cc(F)ccc3F)cc2OC[C@H](C)N(C(=O)c2cnccn2)C[C@@H]1C	none (no result: NadD inh, Vif inh, SMARCA2 act, SKN-1 block, GRIN3A LBD mod)
CN1/C(=C\C=Nc2ccc3ccccc3c2)C(C)(C)c2ccccc21	Vif inh 78 (no result: SMARCA2 act, GRIN3A LBD mod)
O=C(O)c1cccc(Nc2nc(-c3ccc([N+](=O)[O-])cc3)nc3ccccc23)c1	none
COc1ccc(-c2noc(Cc3ccc(Cl)cc3)n2)cc1OC	none
C[C@@H]1CN([C@H](C)CO)C(=O)c2cc(NC(=O)CCN3CCOCC3)ccc2O[C@H]1CN(C)Cc1ccc(Cl)c(Cl)c1	none (no result: NadD inh, Vif inh, SMARCA2 act, SKN-1 block, GRIN3A LBD mod)
O=C(c1cc(-c2cccc(O)c2)on1)N1CCCCC1	none (no result: Vif inh)
CCOC(=O)/C(=N/Nc1ccccc1)Sc1nnnn1-c1ccc(C)cc1	none (no result: esBAF inh)
CC(C)(C)c1ccc(NC(=O)COC(=O)c2ccc(NS(=O)(=O)c3ccc(F)c(F)c3)cc2)cc1	GRIN3A LBD mod 30
CCOC(=O)Nc1ccc(Oc2ccccc2)cc1	esBAF inh 54
Cc1occc1C(=O)Nc1ccc2c(c1)CCC2	GRIN3A LBD mod 11 (no result: esBAF inh)
CC(=O)N1c2c(cc(Br)cc2S(=O)(=O)NCc2ccccc2)CC1C (centres undefined)	none
COc1cc2sc3ccc(-c4ccc5[nH]ccc5c4)cc3c(=O)c2cc1OC	esBAF inh 51
O=C(NCCCCCCNC(=O)OCc1ccccc1)OCc1ccccc1	none
CSc1ccc(C2NC(=O)c3ccccc3N2)cc1 (centres undefined)	esBAF inh 65
O=c1c(O)c(-c2cc(O)c(O)c(O)c2)oc2cc(O)cc(O)c12	GRIN3A LBD mod 27
COCCn1c(SCC(=O)Nc2ccc3c(c2)OCCO3)nc2c(c1=O)SC(C)C2 (centres undefined)	esBAF inh 47
C[C@H](CO)N1C[C@H](C)[C@H](CN(C)C(=O)Nc2ccc(F)cc2)Oc2cc(/C=C/c3ccccc3)ccc2S1(=O)=O	none (no result: NadD inh, Vif inh, SMARCA2 act, SKN-1 block, GRIN3A LBD mod)
COc1ccc(Cl)cc1C(=O)Nc1ccc(Br)c(C)n1	esBAF inh 61
Cc1ccnc(NC(=O)CNC(=O)COc2ccccc2)c1	esBAF inh 74
CC1=NN(c2cccc(C(=O)O)c2)C(=O)/C1=C\C=C/c1ccccc1	GRIN3A LBD mod 12 (no result: esBAF inh)
CCc1ccc(-c2nc(-c3ccncc3)no2)cc1	SKN-1 block 48
O=C(CN1C(=O)c2cccnc2C1=O)c1ccccc1	none
CC(C)c1ccc(C(C(C(=O)c2ccccc2)N2CCOCC2)N2CCOCC2)cc1 (centres undefined)	esBAF inh 46.5
C[C@H]1CN([C@@H](C)CO)S(=O)(=O)c2ccc(C#CC(C)(C)O)cc2O[C@H]1CN(C)C	none (no result: NadD inh, Vif inh, SMARCA2 act, SKN-1 block, GRIN3A LBD mod)
C[C@@H]1CN([C@@H](C)CO)S(=O)(=O)c2ccc(C#C[C@@H](C)O)cc2O[C@@H]1CN(C)CC1CCOCC1	none (no result: NadD inh, Vif inh, SMARCA2 act, SKN-1 block, GRIN3A LBD mod)
CCCNC(=O)Nc1ccc2c(c1)OC[C@@H](C)N(C(C)=O)C[C@H](C)[C@H](OC)CN(C)C2=O	none (no result: NadD inh, Vif inh, SMARCA2 act, SKN-1 block, GRIN3A LBD mod)
CCOc1ccc(C(=O)c2cccs2)cc1	esBAF inh 47.7
COc1ccccc1N=c1oc2c(OC)cccc2cc1C(=O)NCc1ccco1	esBAF inh 52.2 (no result: SMARCA2 act)
Cc1cc(C(=O)OCC(=O)NC2CCCC2)c2ccccc2n1	none (no result: Vif inh)
C[C@H](CO)N1C[C@H](C)[C@H](CN(C)S(=O)(=O)c2cccs2)Oc2ccc(NC(=O)NC3CCCCC3)cc2C1=O	none (no result: NadD inh, Vif inh, SMARCA2 act, SKN-1 block, GRIN3A LBD mod)
CCCN=CC1=C(O)CC(c2ccccc2)CC1=O (centres undefined)	GRIN3A LBD mod 391
C[C@H](CO)N1C[C@H](C)[C@@H](CN(C)C(=O)c2ccccc2)OCCCC[C@H](C)Oc2ccc(NC(=O)Cc3ccccc3)cc2C1=O	none (no result: NadD inh, Vif inh, SMARCA2 act, SKN-1 block, GRIN3A LBD mod)
COc1ccc(S(=O)(=O)N(C)C[C@@H]2OCCCC[C@H](C)Oc3ccc(NS(=O)(=O)c4c(C)noc4C)cc3C(=O)N([C@H](C)CO)C[C@@H]2C)cc1	none (no result: NadD inh, Vif inh, SMARCA2 act, SKN-1 block, GRIN3A LBD mod)
COc1ccc(N=Nc2cc(C)ccc2O)cc1	none (no result: esBAF inh)
COCCOc1ccc(C(F)(F)F)cc1Nc1nc2ccccc2o1	esBAF inh 62
CCOC(=O)c1ccc(NC(=S)NC(=O)c2nn(CC)cc2Br)cc1	none (no result: esBAF inh)
COC(=O)C[C@@H]1C[C@H]2c3cc(NC(=O)NC4CCCC4)ccc3O[C@H]2[C@@H](CO)O1	none (no result: NadD inh, Vif inh, SMARCA2 act, SKN-1 block, GRIN3A LBD mod)

Compound activity from PubChem.
